From the supplement of paper PMC4962491 come the findings set out here.

± gives the standard deviation of the averaged measurements.

The subject of the assay is FaDu. Nature of the assay: mitochondrial oxygen consumption rate normalised to cell number, Z score vs plate DMSO wells; higher = higher oxygen consumption (negative = OCR reduction). As to conditions: treatment time 24 h, assay medium: 5 mM glucose, 5 mM pyruvate, 4 mM glutamine. As to the method:
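Secondary screen: FaDu cells were incubated 24 h with the top 130 primary hits at 0.08, 0.4, 2 or 10 uM. Mitochondrial-specific OCR (basal minus antimycin A) was measured on a Seahorse XF96 in medium with 5 mM glucose, 5 mM pyruvate and 4 mM glutamine and normalised to Hoechst cell number. OCR score = (OCR - mean of plate DMSO wells) / SD of plate DMSO wells. Three repeats.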
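Also: compound exposure in DMEM (4 mM L-glutamine, 5 mM glucose), antimycin A injected at 2 µM after the basal reading and its residual OCR subtracted from basal.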

With `CN1[C@@H]2CC[C@H]1C[C@@H](OC(=O)c1c[nH]c3ccccc13)C2`, the “mitochondrial oxygen consumption rate normalised” value was 0.168 ± 1.4 (0.08 µM), 1.48 ± 0.79 (0.4 µM), -0.138 ± 1.6 (2 µM) and -1.06 ± 2.5 (10 µM).
Turning to `COc1cc([C@@H]2c3cc4c(cc3[C@@H](O[C@@H]3O[C@@H]5CO[C@@H](c6cccs6)O[C@H]5[C@H](O)[C@H]3O)[C@H]3COC(=O)[C@H]23)OCO4)cc(OC)c1O` [Teniposide], the “mitochondrial oxygen consumption rate normalised” value was 0.487 ± 1.3 (0.08 µM) and 0.0174 ± 0.54 (0.4 µM).
Regarding `CCOC(=O)CCC(=O)O[C@H]1[C@H](O[C@@H]2[C@@H](C)[C@H](O[C@H]3C[C@@](C)(OC)[C@@H](O)[C@H](C)O3)[C@@H](C)C(=O)O[C@H](CC)[C@@](C)(O)[C@H](O)[C@@H](C)C(=O)[C@H](C)C[C@@]2(C)O)O[C@H](C)C[C@@H]1N(C)C`, the “mitochondrial oxygen consumption rate normalised” value by setting is: (0.08 µM) -0.00592 ± 1.6; (0.4 µM) 0.83 ± 0.89; (2 µM) -0.161 ± 1.9; (10 µM) 1.22 ± 0.77.
Regarding `COc1ccc(C[C@H](N)C(=O)N[C@H]2[C@@H](O)[C@H](n3cnc4c(N(C)C)ncnc43)O[C@@H]2CO)cc1`, the “mitochondrial oxygen consumption rate normalised” value reads like this: (0.08 µM) -1.29 ± 1.7; (0.4 µM) -0.131 ± 0.75; (2 µM) -3.4 ± 2.1.
Take `NS(=O)(=O)c1cc2c(cc1Cl)N=CNS2(=O)=O`: the “mitochondrial oxygen consumption rate normalised” value is -0.245 ± 2.1 (0.08 µM), 0.722 ± 0.73 (0.4 µM), 0.0559 ± 1.2 (2 µM) and 0.507 ± 1.1 (10 µM).
In the case of `CC[n+]1c(-c2ccccc2)c2cc(N)ccc2c2ccc(N)cc21`, the “mitochondrial oxygen consumption rate normalised” value (0.08 µM) was -0.559 ± 1.1, the “mitochondrial oxygen consumption rate normalised” value (0.4 µM) was -1.04 ± 0.79, the “mitochondrial oxygen consumption rate normalised” value (2 µM) is -3.43 ± 2.4 and the “mitochondrial oxygen consumption rate normalised” value (10 µM) is -6.28 ± 1.8.
With `CN(C)CCCN1c2ccccc2CCc2ccccc21`, the “mitochondrial oxygen consumption rate normalised” value (0.08 µM) was -0.638 ± 1.5, the “mitochondrial oxygen consumption rate normalised” value (0.4 µM) was -0.388 ± 0.95, the “mitochondrial oxygen consumption rate normalised” value (2 µM) is -0.981 ± 1.9 and the “mitochondrial oxygen consumption rate normalised” value (10 µM) is -0.576 ± 1.4.
The corresponding values for `CN(C)c1ccc2nc3ccc(=[N+](C)C)cc-3sc2c1` are 0.933 ± 1.1, 1.47 ± 0.68, -2.4 ± 1.5 and -2.94 ± 3.9.
For `COc1cccc2c1C(=O)c1c(O)c3c(c(O)c1C2=O)C[C@@](O)(C(=O)CO)C[C@@H]3O[C@H]1C[C@H](N)[C@@H](O)[C@H](C)O1` the same measures were -0.0709 ± 0.37, 1.4 ± 1, 1.18 ± 1.4 and 1.58 ± 2.4.
